The record followed here is PubChem BioAssay (NCI).

About 83,000 compounds went through this panel and 20% of them were active in at least one assay; those are over-represented in the sample as a whole.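 Assay: single dose, 48 h. Readout: percent growth (0 = no net growth; negative = cell death). Active: <10.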 Unmarked numbers belong to inactive results. Calls of active or inactive are those of the source.

Test systems include T-47D breast; BT-549 breast; MDA-MB-435 melanoma; SW-620 colon; MCF7 breast; HCT-116 colon; KM12 colon; HCC-2998 colon.
What all share (assay): NCI-60 one-dose screen, 48 h (100 = growth as untreated, 0 = no growth, -100 = all killed)
Common to all, as to conditions: 10 µM unless noted

As for `CC1CN(C2CCCCC2)C(=O)NC1=O` (centres undefined), the growth with T-47D breast is 93%; with BT-549 breast, 104%; in the experiment with MDA-MB-435 melanoma it was 112%; with SW-620 colon, 102%; in the experiment on MCF7 breast, 101%; with HCT-116 colon, 101%. In addition, the growth in the experiment on KM12 colon is 111%.
As to `CC(NC(N)=S)c1ccccc1` (centres undefined), the growth is 89.6% in the experiment with T-47D breast; 118% with BT-549 breast; 106% in the experiment with MDA-MB-435 melanoma; 98.7% in the experiment with SW-620 colon; 94.5% with MCF7 breast; 107% with HCT-116 colon. Besides, the growth in the experiment on KM12 colon was 104%.
As for `Cc1cc2c(cc1C)[n+](Cc1ccc3ccccc3n1)cn2Cc1ccc2ccccc2n1`, the growth with T-47D breast is -1.32% (active); with BT-549 breast, -45.9% (active); in the experiment with MDA-MB-435 melanoma, -24.5% (active); with MCF7 breast, 7.12% (active); with HCT-116 colon, -0.984% (active); with HCC-2998 colon, 3.84% (active). Moreover, in the experiment with KM12 colon, the growth was -7.23% (active).
Take `NC(=O)c1cc(Br)cc(Br)c1NS(=O)(=O)c1ccccc1`: the growth in the experiment on T-47D breast was 99.2%; in the experiment with BT-549 breast, 103%; with MDA-MB-435 melanoma, 111%; in the experiment with MCF7 breast it was 99%; in the experiment on HCT-116 colon, 100%; in the experiment on HCC-2998 colon it was 106%. Also, the growth in the experiment with KM12 colon was 106%.
As to `O=C(C(=O)c1cc(Br)ccc1O)c1cc(Br)ccc1O`, the growth with T-47D breast was 8.38% (active); in the experiment on BT-549 breast it was 21.7%; in the experiment on MDA-MB-435 melanoma, 49.8%; in the experiment on SW-620 colon, 66.5%; in the experiment on MCF7 breast, 36.5%; in the experiment on HCT-116 colon it was 40.3%. The growth in the experiment with KM12 colon was 48.6%.
Turning to `COc1ccc(CNC(=O)c2c(C)n([O-])c3ccccc3[n+]2=O)cc1`, the growth in the experiment with T-47D breast was 81.3%; in the experiment with BT-549 breast, 76.8%; with MDA-MB-435 melanoma, 124%; with SW-620 colon it was 108%; in the experiment with MCF7 breast, 91%; in the experiment with HCT-116 colon it was 97.9%. Also, the growth with KM12 colon was 131%.
As to `NC(=N\N=C/Cc1ccccc1)/C(N)=N\N=C\Cc1ccccc1`, the growth is 91.7% in the experiment with T-47D breast; 104% in the experiment with BT-549 breast; 107% in the experiment on MDA-MB-435 melanoma; 104% in the experiment on SW-620 colon; 101% in the experiment on MCF7 breast; 108% in the experiment on HCT-116 colon. Moreover, the growth in the experiment with KM12 colon was 104%.
With `Cc1ccc(C(=O)Cc2ccccc2)c(O)c1`, the growth is 95.8% in the experiment with T-47D breast; 105% in the experiment on BT-549 breast; 115% in the experiment on MDA-MB-435 melanoma; 105% in the experiment on SW-620 colon; 99.9% in the experiment on MCF7 breast; 108% with HCT-116 colon. In the experiment on KM12 colon, the growth is 110%.
On to `Clc1ccc2c(c1)C(Br)c1cc(Cl)cc(Cl)c1-2` (centres undefined), for which the growth in the experiment on T-47D breast is 73%; in the experiment with BT-549 breast, 87.3%; in the experiment with MDA-MB-435 melanoma, 85.7%; in the experiment on SW-620 colon, 60.4%; in the experiment on MCF7 breast it was 69%; in the experiment with HCT-116 colon, 65.4%. The growth in the experiment with KM12 colon is 98.3%.
Take `O=CNc1ccc2c(c1)Cc1cc([N+](=O)[O-])ccc1-2`: the growth was 29.1% with T-47D breast; 16.5% in the experiment with BT-549 breast; -27.9% (active) in the experiment with MDA-MB-435 melanoma; 32.4% in the experiment with SW-620 colon; 16.3% in the experiment on MCF7 breast; 11.7% in the experiment with HCT-116 colon. The growth with KM12 colon is 13.9%.
For `COc1ccc(NS(=O)(=O)N2CCCCC2)cc1`, the growth in the experiment with T-47D breast was 95.3%; in the experiment with BT-549 breast, 104%; with MDA-MB-435 melanoma, 116%; in the experiment with SW-620 colon it was 98%; with MCF7 breast, 108%; in the experiment with HCT-116 colon, 103%. The growth with KM12 colon is 110%.
For the compound `O=c1[nH]c(N2CCC(Cc3ccccc3)CC2)nc2sc3c(c12)CCCC3`, the growth was 96.6% in the experiment on T-47D breast; 109% in the experiment on BT-549 breast; 102% with MDA-MB-435 melanoma; 98.1% with MCF7 breast; 104% in the experiment with HCT-116 colon; 103% in the experiment with HCC-2998 colon. The growth in the experiment with KM12 colon is 100%.
In the case of `CCSc1nc(Nc2ccc(S(=O)(=O)Nc3ccon3)cc2)c(C#N)c(-c2cccc(Br)c2)n1`, the growth with T-47D breast was 81%; in the experiment on BT-549 breast, 90.2%; in the experiment on MDA-MB-435 melanoma, 102%; with MCF7 breast, 79.2%; in the experiment on HCT-116 colon, 85%; in the experiment with HCC-2998 colon it was 106%. Moreover, the growth with KM12 colon is 95.1%.
Turning to `O=C1C=CC(=O)N1c1ccccn1`, the growth in the experiment with T-47D breast is 106%; in the experiment on BT-549 breast, 104%; with MDA-MB-435 melanoma, 116%; in the experiment with SW-620 colon it was 101%; in the experiment with MCF7 breast, 100%; in the experiment on HCT-116 colon it was 96.8%. Besides, in the experiment on KM12 colon, the growth is 107%.
For the compound `Cc1ccc2nc(SCC(=O)Nc3ccc(-c4nc5ccccc5s4)c(Cl)c3)[nH]c2c1`, the growth with T-47D breast is 99.2%; with BT-549 breast, 103%; in the experiment with MDA-MB-435 melanoma it was 111%; in the experiment with SW-620 colon, 111%; in the experiment with MCF7 breast, 90.6%; with HCT-116 colon, 101%. The growth in the experiment with KM12 colon was 115%.
As to `CC[C@@H](C)/C=C(C)/C=C/C(O)=C1\C(=O)N[C@@H](Cc2ccc(OC(=O)[C@@](OC)(c3ccccc3)C(F)(F)F)cc2)C1=O`, the growth is 113% in the experiment with T-47D breast; 88.8% in the experiment on BT-549 breast; 101% in the experiment with MDA-MB-435 melanoma; 96.7% in the experiment with SW-620 colon; 99.8% in the experiment with MCF7 breast; 91% in the experiment on HCT-116 colon. Moreover, the growth in the experiment with KM12 colon was 91.1%.
On to `COc1ccc2c(c1)CC/C(=C\c1ccc(OCC(=O)Nc3nc4ccccc4s3)cc1)C2=O`, for which the growth in the experiment with T-47D breast is 88.3%; in the experiment on BT-549 breast, 83.6%; in the experiment on SW-620 colon, 93.9%; in the experiment with MCF7 breast it was 98.4%; with HCT-116 colon, 89.1%; in the experiment with HCC-2998 colon, 87.6%. Also, the growth with KM12 colon is 108%.
